Screening results from PubChem BioAssay.
In the library only some 3.1% were active in any assay of this set; here they are far more common.
DRD3 agonist – activates the human D3 dopamine receptor; P35462; D3R DiscoveRx beta-arrestin cells, luminescence, 90 min; max activation, %; 410,000 tested, 0.58% active; AID 652048; in the data active = max activation above about 30%; note: 0% is about no effect
Target sequence (P35462 whole entry, looked up): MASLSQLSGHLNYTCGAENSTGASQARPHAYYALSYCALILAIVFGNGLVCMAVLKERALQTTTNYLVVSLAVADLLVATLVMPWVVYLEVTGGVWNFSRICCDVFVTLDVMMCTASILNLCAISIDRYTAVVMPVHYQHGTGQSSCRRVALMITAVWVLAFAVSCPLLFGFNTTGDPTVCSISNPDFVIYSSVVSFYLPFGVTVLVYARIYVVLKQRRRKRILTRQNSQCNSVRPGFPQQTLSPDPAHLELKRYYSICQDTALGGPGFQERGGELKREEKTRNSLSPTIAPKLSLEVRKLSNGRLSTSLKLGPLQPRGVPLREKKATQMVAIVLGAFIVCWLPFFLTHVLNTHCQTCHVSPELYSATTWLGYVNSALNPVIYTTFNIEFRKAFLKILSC
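Agonist-mode cell screen: cells plated at 1500/well and incubated overnight at 37 °C, then exposed to library compounds for 90 min at 37 °C. Detection reagent was added for 30–60 min at room temperature, and luminescence was read.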
uPA generation – blocks generation of uPA at the cell surface. cell surface uPA generation assay, qHTS. Potency, µM (top dose mostly 38.3 µM), for inactives: at the top dose activity change, negative = inhibition, usual class: inhibitors. 330,000 tested, 0.31% active. AID 540303; active = well fitted inhibition curve with a large enough effect; inconclusive = small, poorly fitted or top-dose-only effect; inactive = no such curve, though single readings can be large or run the other way; tested in mouse RAW 264.7 cells; note: potency is the fitted concentration of half-maximal effect; % is set by controls: 0 for no effect and ±100 for the full control effect; nearly all actives have a fitted effect of over 55% in size
D3 antag – antagonists of human D3 dopamine receptor; AID 652054; 360,000 tested, 2.5% active; P35462; max response, negative = inhibition, %; D3R cells, DiscoveRx beta-arrestin luminescence, antagonist mode; hits give low values; in the data active = max response below about -50%; inconclusive = no clear call, values can overlap the other calls; note: % is set by controls: 0 for no effect and ±100 for the full control effect
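Cells plated overnight at 1500 cells/well, then exposed to library compounds with dopamine controls for 90 minutes at 37 degrees C. DiscoveRx reagent added for 30–60 minutes at room temperature; luminescence read, quantitative HTS format.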
RGS4 inhibitor – human RGS4 inhibition | Transcreener GDP fluorescence polarization, RGS4-accelerated GTP hydrolysis | Potency, µM (top dose mostly 114 µM), inactives show at the top dose activity change, negative = inhibition, most hits filed as inhibitors | 390,000 tested, 0.039% active; active = well fitted inhibition curve with a large enough effect; inconclusive = small, poorly fitted or top-dose-only effect; inactive = no such curve, though single readings can be large or run the other way; note: potency is the fitted concentration of half-maximal effect; % is set by controls: 0 for no effect and ±100 for the full control effect; nearly all actives have a fitted effect of over 75% in size
Target sequence (P49798 whole entry, looked up): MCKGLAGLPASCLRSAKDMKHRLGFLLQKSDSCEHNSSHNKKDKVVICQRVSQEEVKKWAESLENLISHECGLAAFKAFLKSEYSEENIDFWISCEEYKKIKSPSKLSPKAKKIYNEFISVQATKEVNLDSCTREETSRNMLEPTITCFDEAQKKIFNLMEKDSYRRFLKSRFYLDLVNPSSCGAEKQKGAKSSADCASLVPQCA
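MLSMR compounds (23 nl, pin-transferred) preincubated 10 min at room temperature with a 500nM (2x) first reagent, then RGS4 at 900nM (2x) plus Transcreener GDP mix added; fluorescence polarization (620/688 nm) read before and after 90 min at 30 °C.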
* marks the source's active call; other numbers are inactive results; ? = inconclusive; · = not tested or not shown; [ ] = remark or other dose.

SMILES | DRD3 agonist | uPA generation | D3 antag | RGS4 inhibitor
COc1ccc(N/N=C/c2c(C(=O)O)ccc3ccccc23)cc1 | -1 | 10µM* | -8 | -17%
CCN(CC)S(=O)(=O)c1ccc2c(c1)N(CC(=O)N(C)Cc1ccccc1)C(=O)CO2 | -19 | · | · | 14%
O=[N+]([O-])c1cc(Cl)cc(/C=N/NC(=S)Nc2ccc(S(=O)(=O)N3CCOCC3)cc2)c1O | -19 | -2% | -54* | 34%[11.4 µM]
CC1C(=O)CC(c2ccccc2)N(C)C1c1ccccc1 (configuration not stated) | -23 | -26% | -79* | 3%
Cc1ccc2nc(CSc3nnc(NC(=O)COc4ccccc4F)s3)cc(=O)n2c1 | 58* | · | · | -4%
O=C(c1ccc(S(=O)(=O)N2CCOCC2)cc1)N1CCN(c2ccc(F)cc2)CC1 | -2 | -6% | 33 | -12%
Cc1cccc(C)c1NC(=O)C(=O)NCC(c1ccc2c(c1)OCO2)N1CCN(C)CC1 (configuration not stated) | 4 | · | · | -8%
COc1ccccc1NC(=O)CCN1CCN(Cc2ccccc2)CC1 | -30 | -8% | -55* | -15%
CCCCNC(=O)COC(=O)c1c2c(nc3ccccc13)/C(=C\c1cccs1)CC2 | 34* | -9% | 72 | -14%
CCC(C)(C)NC(=O)c1ccc(Sc2nncn2C)c([N+](=O)[O-])c1 | 4 | 6% | -14 | -12%
CCOc1ccccc1OCC(=O)Nc1ccc2[nH]c(=O)[nH]c2c1 | -2 | 6% | 3 | -27%
CCC(CO)Nc1ncnc2c1cnn2-c1ccc(C)cc1 (configuration not stated) | 2 | · | · | 2%
COc1ccc(OC2(C)CCN(Cc3ccc(-c4ccccc4)o3)C2)cc1 (configuration not stated) | -18 | · | -128* | ·
COc1ccc(CSCC(=O)N/N=C/c2ccc(OCC(=O)N3CCCCC3)cc2)cc1 | 8 | -10% | -56* | 17%
N#Cc1c(NC(=O)Cn2cnc3ccccc3c2=O)oc(-c2ccccc2)c1-c1ccccc1 | 5 | 3% | -61* | 1%
CC(CC1C(C#N)=C(N)OC2=C1C(=O)CCC2)c1ccccc1 (configuration not stated) | 2 | 0% | 17 | 24%
CN(C(=O)c1cc2c(=O)oc3ccccc3c2s1)c1ccc(F)cc1 | 0 | · | · | 27%
CCN(CC)S(=O)(=O)c1ccc(C(=O)Nc2cccc(C)c2)cc1 | -10 | -8% | -83* | -25%
CC(=O)c1cccc(NC(=O)N2C3CCC2CC(O)(c2cccnc2)C3)c1 (configuration not stated) | 1 | 15% | -15 | 2%
CC1CCCCC1Nc1nc2ccc(Cl)cc2n2cnnc12 (configuration not stated) | 35* | 4% | 4 | 9%
Cc1ccc(NC(=S)N/N=C/c2c(Cl)cccc2Cl)c(C)c1 | -6 | -10% | -60* | -30%
c1ccc(Nc2nc(N3CCNCC3)nc(N3CCOCC3)n2)cc1 | -1 | 0% | -79* | 17%
O=c1oc2ccc3ccccc3c2cc1-c1nnc(Nc2cc(C(F)(F)F)ccc2Cl)s1 | 5 | · | · | 13%
Cc1c(-c2ccccc2)nc2c(Cl)cccc2c1C(=O)OCC(=O)c1ccc(F)cc1 | 0 | · | · | -9%
COc1ccccc1N1CCN(C(=O)COc2cccc3ccccc23)CC1 | 0 | 0% | -1 | -34%
SMILES | DRD3 agonist | uPA generation | D3 antag | RGS4 inhibitor
O=C(c1ccccc1)N1CCN(Cc2c[nH]c3ccccc23)CC1 | 2 | -5% | -85* | 35%
COc1ccc(N(C(=O)CCl)C(C(=O)NCCc2ccccc2)c2cccs2)cc1Cl (configuration not stated) | -12 | 4µM* | -8 | -23%
Cc1ccc(SCc2cc(=O)[nH]c(Nc3nc(C)c4cccc(C)c4n3)n2)cc1 | -7 | 8% | -84* | 2%
Cc1ccccc1CNC(=O)c1ccc(CS(=O)Cc2ccc(Cl)cc2)o1 (configuration not stated) | -8 | · | · | 12%
COc1cccc(-c2cn3c(n2)sc2cc(C(=O)NCc4ccccc4F)ccc23)c1 | 4 | · | · | -8%
Cc1ccc(CN2CCC(C)(Oc3cccc(Cl)c3)C2)cc1 (configuration not stated) | -22 | · | -103* | ·
Cn1c(=O)c2c(-c3ccccc3)n(-c3cc(Cl)c([N+](=O)[O-])cc3O)cc2n(C)c1=O | -11 | · | -9 | ·
Cc1ccc(N/N=C(\Cc2nc3ccccc3[nH]2)c2ccccc2)cc1 | -23 | -6% | -60* | ?
Cc1ccccc1NC(=S)NCC(c1cccnc1)N(C)C (configuration not stated) | 2 | -3% | 1 | -6%
Cc1ccc(-n2c(=O)c3c(cnn3C)n(CC(=O)Nc3cccc(Cl)c3)c2=O)cc1 | -4 | · | · | 1%
N#Cc1c(-c2ccccc2)[nH]c(=S)[nH]c1=O | 0 | 3% | -60* | -6%
O=C(Nc1ccc2ccccc2c1)N1CCCN(CCOc2ccccc2)CC1 | 2 | ? | -78* | -28%
Cc1ccccc1-c1nc(-c2ccccn2)no1 | -9 | ? | -23 | -6%
COc1cc(Cl)c(NC2=CC(=O)C(=O)c3ccccc32)c(OC)c1 | -12 | 3.2µM* | ? | -1%
COc1ccc(-c2onc(C)c2C)cc1S(=O)(=O)Nc1cc(Cl)ccc1C | -20 | · | · | 10%
FC(F)(F)c1cnc(NNC(=S)Nc2ccc(Cl)cc2)c(Cl)c1 | -12 | -12% | -64* | ?
Nc1c(C(=O)NCc2ccco2)c2nc3ccccc3nc2n1CCc1ccc(F)cc1 | -8 | -9% | -63* | ?
O=C(O)c1c(-c2ccccc2)oc2ccc(O)cc12 | -1 | -2% | 30 | -12%
Cc1cccc(N(C)C(=S)Oc2ccc3c(c2)CCC3)c1 | -3 | · | · | ·
CCCCNC(=O)NC(C(=O)OC)C12CC3CC(CC(C3)C1)C2 (configuration not stated) | -6 | 5% | -57* | 10%
c1ccc(Cn2nnnc2C(c2cccs2)N2CCc3ccccc3C2)cc1 (configuration not stated) | -11 | -17% | -69* | 2%
COC(=O)c1ccc(CSc2nnc3ccc4ccccc4n23)cc1 | 6 | · | · | 5%
Nc1ccc(-c2nc3ccc(N)cc3o2)cc1 | 2 | 7.9µM* | 0 | -26%
CCCCNc1nc(Oc2ccc(OCC)nn2)nc(N2CCOCC2)n1 | 2 | · | · | -4%
O=C1COc2ccc(C(=O)COC(=O)c3ccccc3[N+](=O)[O-])cc2N1 | 3 | 2% | 5 | -10%
Nc1nc2c(c(=O)[nH]1)N(C=O)C(CNc1ccc(C(=O)N[C@@H](CCC(=O)O)C(=O)O)cc1)CN2 (some centres not stated) | 13 | · | · | ·
COc1cccc(N2CCN(C(=O)c3cnn(-c4ccc(C)cc4C)c3C3CCN(C(=O)OC(C)(C)C)CC3)CC2)c1 | 0 | · | · | 4%
O=C(Nc1ccccc1)c1ccc(-n2nncc2-c2ccccc2)cc1 | · | · | · | 5%
CCn1c(CO)nc2c1c(=O)[nH]c(=O)n2Cc1ccccc1 | -33 | -10% | -80* | 3%
